Reference: PubChem BioAssay
Values joined by “and” are separate entries in the source; they are usually repeats but may differ in a detail not shown here. Equal values may be shown once. For part of these data: Entries with a potency or affinity are not part of this list. Active and inactive are the calls of the source. Unless noted, no rule for the calls is given here.

Tests used:
[1] = blockers of polyQ-driven CASP3 activation – cell-based (AID 1583); settings: polyglutamine-induced caspase-3 activation, cell assay; stronger effect = higher value;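 tested at 10 µM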
[2] = yeast 75Q aggregation reduction – 75Q-TubU reporter (AID 1593); settings: Yeast 75Q polyglutamine aggregation reporter
[3] = restoration of touch response, mutant HTT neurons – whole organism, C. elegans mechanosensory neurons, N-terminal huntingtin (AID 1599); settings: C. elegans polyQ-huntingtin mechanosensory neurons, stronger effect = higher value
[4] = blockers of cytochrome c efflux from mitochondria – biochemical, purified mitochondria (AID 1603); settings: stronger effect = lower value;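 also: mouse liver mitochondria challenged with calcium chloride; signal normalized to the plate average as 100%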
[5] = polyglutamine aggregate formation blockers (AID 1604); settings: polyglutamine-induced protein aggregation inhibition assay; stronger effect = higher value; tested at 2.5 µM
[6] = glutamate transport activators, MN-1 cells, MN-1 cell line (AID 1612); settings: MN-1 motor neuron cells, stronger effect = higher value;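 also: tested at 1 µM final; 0% = mean of DMSO vehicle wells on each plate; positive means more glutamate uptake than control and negative means less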
[7] = GFP-Q80 aggregate reduction, neuronal-like cells, cell-based, NGF-treated PC12, GFPQ80 (AID 1614); settings: PC12 NGF-treated GFP-polyQ80 inclusion reduction;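 also: lower means fewer inclusions and 0 means no inclusions at all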
[8] = 75Q-TubH aggregate inhibition, S. cerevisiae, yeast (AID 1616); settings: S. cerevisiae 75Q-TubH polyglutamine aggregation suppression; stronger effect = higher value
[9] = compounds altering circadian rhythm period length – cell-based, LOPAC library, luminescence reporter (AID 2774); settings: circadian reporter cells, at 7 µM, actives lie on both sides;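 also: values are relative to mean of DMSO wells on each plate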
[10] = test system: Hepatitis C virus NS3 helicase; assay: blockers of NS3h binding to ssDNA – biochemical, fluorescence polarization, LOPAC1280 library, primary screen (AID 687035; in the data active = inhibition above about 37%); settings: Purified HCV NS3 helicase, Cy5-dT15 ssDNA binding fluorescence polarization; stronger effect = higher value; concentration not given here
[11] = compounds altering Cy5-DNA-NS3h complex signal – biochemical, LOPAC1280, artefact control for HCV NS3 helicase inhibitor project (AID 687037); settings: Cy5-DNA-NS3h complex fluorescence interference counterscreen
[12] = target: 6-phosphogluconate dehydrogenase, decarboxylating (Homo sapiens) (UniProt P52209); assay: inhibition of human phosphogluconate dehydrogenase – biochemical, recombinant enzyme, NADPH absorbance, primary screen (AID 1159550;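 active = at least 20% inhibition of 6-phosphogluconate dehydrogenase activity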); settings: recombinant 6PGD, NADPH absorbance 341 nm; at 10 µM; stronger effect = higher value
Chain of 6-phosphogluconate dehydrogenase, decarboxylating (Homo sapiens) (P52209 whole entry, looked up): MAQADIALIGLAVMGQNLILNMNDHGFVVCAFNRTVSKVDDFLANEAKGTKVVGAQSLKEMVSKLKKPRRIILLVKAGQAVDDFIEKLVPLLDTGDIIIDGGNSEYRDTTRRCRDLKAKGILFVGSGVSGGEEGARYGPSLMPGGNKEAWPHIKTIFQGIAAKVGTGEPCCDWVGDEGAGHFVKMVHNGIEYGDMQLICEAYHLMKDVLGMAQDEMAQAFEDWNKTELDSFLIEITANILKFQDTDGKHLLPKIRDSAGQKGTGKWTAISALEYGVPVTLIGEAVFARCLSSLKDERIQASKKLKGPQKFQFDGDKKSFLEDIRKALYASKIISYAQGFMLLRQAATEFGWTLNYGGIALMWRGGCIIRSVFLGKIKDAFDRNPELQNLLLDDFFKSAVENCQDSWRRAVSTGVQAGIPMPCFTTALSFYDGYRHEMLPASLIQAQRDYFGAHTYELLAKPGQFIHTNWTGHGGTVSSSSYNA

[13] = EMT-state selective cytotoxicity in co-culture – imaging, PC-3E GFP, TEM4-18 mCherry, primary screen (AID 1345086;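 active = compounds killing one labelled cell type while sparing the other, by normalised counts and ratio limits, not self-fluorescent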;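 as to all read-outs here: cells exposed to compound for 72 h before imaging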;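 as to red/green cell ratio (normalised): normalised mesenchymal count divided by normalised epithelial count so high means epithelial killing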); settings: PC-3E GFP / TEM4-18 mCherry co-culture, imaging cell counts, at 1 µM; for red/green cell ratio (normalised): actives lie on both sides, counts scaled to control wells, 1 = unselective
[14] = blockers of cellular phospholipid synthesis – cell-based, LOPAC library, screen 4, primary screen (AID 1347384); settings: animal cells, phospholipid biosynthesis inhibition screen; at 10 µM
[15] = MELAS cybrid and Rieske KO viability enhancers – cell-based, MELAS cybrids, Rieske KO mouse fibroblasts, CellTiter-Glo, primary screen (AID 1508586;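 active = mean z-score across replicates of 1.96 or higher in either the MELAS or the Rieske mutant cell line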;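 also: z relative to plate mean and SD of compound and empty wells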); settings: low glucose
[16] = galactose survival enhancers in mitochondrial complex I cybrids – cell-based, galactose medium, ATP luminescence, primary screen (AID 1645843;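 active = z-score of at least 1.8 in each of two replicates, scored against plate mean and spread of sample wells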;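 also: positive z means more ATP and so rescue of galactose-driven cybrid death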); settings: complex I mutant cybrid cells, 72 h, stronger effect = higher value
[17] = viability loss with induced miR-34 in A549 – imaging, A549 dox-inducible miR-34, nuclei and caspase counts, primary screen (AID 1347080;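 active = compounds whose cell count with miR-34 switched on is under 0.7 times the count with it off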); settings: A549 miR-34 inducible, Hoechst nuclei count, 48 h
[18] = target: Mitogen-activated protein kinase 7 (Homo sapiens) (UniProt Q13164); assay: Gal4-ERK5 driven luciferase induction – cell-based, HTS, primary screen (AID 1508626;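 active = luciferase signal above three times the same-plate solvent-only control wells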;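 also: luciferase driven by Gal4-ERK5 fusion binding five Gal4 sites before minimal TATA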); settings: HeLa Gal4-ERK5 transactivation, 18 h, at 5 µM, stronger effect = higher value
Chain of Mitogen-activated protein kinase 7 (Homo sapiens) (Q13164 whole entry, looked up, the tested form may be a part): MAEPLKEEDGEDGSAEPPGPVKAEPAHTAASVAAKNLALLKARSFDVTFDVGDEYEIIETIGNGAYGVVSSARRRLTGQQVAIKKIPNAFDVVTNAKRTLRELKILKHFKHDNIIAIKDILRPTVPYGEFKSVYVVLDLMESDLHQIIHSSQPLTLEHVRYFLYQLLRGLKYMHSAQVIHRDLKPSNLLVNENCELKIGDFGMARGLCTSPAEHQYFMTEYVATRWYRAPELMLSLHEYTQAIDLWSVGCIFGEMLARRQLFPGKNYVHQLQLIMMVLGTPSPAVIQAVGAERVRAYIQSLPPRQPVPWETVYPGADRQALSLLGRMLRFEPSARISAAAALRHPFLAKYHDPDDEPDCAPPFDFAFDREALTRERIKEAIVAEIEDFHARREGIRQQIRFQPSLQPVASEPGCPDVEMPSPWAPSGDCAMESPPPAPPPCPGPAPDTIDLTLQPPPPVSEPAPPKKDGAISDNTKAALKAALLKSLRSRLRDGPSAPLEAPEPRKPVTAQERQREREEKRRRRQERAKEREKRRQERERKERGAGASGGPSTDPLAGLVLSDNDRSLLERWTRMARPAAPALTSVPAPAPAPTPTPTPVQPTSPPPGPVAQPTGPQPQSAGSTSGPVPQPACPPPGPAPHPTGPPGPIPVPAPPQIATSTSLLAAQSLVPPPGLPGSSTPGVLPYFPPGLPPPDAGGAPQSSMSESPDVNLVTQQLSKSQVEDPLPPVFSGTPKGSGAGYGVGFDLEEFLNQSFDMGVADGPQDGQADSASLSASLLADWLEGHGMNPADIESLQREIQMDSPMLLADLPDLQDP

[19] = measured here: epithelial PC-3E GFP cell survival
[20] = measured here: mesenchymal TEM4-18 mCherry cell survival
[21] = MELAS cybrid survival, CellTiter-Glo 48 h, stronger effect = higher value
[22] = Rieske KO mouse fibroblast survival, CellTiter-Glo 72 h
[23] = stronger effect = lower value, cell number ratio, induced over uninduced
[24] = measured here: relative caspase fold change +Dox/-Dox
[25] = measured here: total cells with miR-34 induction, stronger effect = lower value
[26] = measured here: total cells without miR-34 induction

CN1C2CCC1CC(OC(=O)C(CO)c1ccccc1)C2 (centres undefined)
inhibition [1]: -7.62% | score [2]: 1.48 | rescue above control [3]: -4.85 | cytochrome c release ratio [4]: 1.14 | inhibition of aggregation [5]: 83.1% | glutamate uptake change [6]: 7.04% | inclusion score [7]: 2 | aggregation suppression score [8]: 1.57 | period change [9]: 0.005 hour (inactive) and 0.075 hour (inactive) | inhibition [10]: 0% (inactive) and -1% (inactive) | fluorescence ratio (interference) [11]: 0.9 (inactive) and 1.1 (inactive) | inhibition [12]: -2.64% (inactive) | red/green cell ratio (normalised) [13]: 1.05 (inactive) | normalised cell number [13, 19]: 0.95 | normalised cell number [13, 20]: 1 | outcome [14]: inactive | z-score [15, 21]: -0.14 (inactive) | z-score [15, 22]: -0.261 | z-score [16]: 0.025 (inactive) and 0.13 (inactive)

O=C(/C=C/c1ccc(O)cc1)c1ccc(O)cc1O
period change [9]: 0.18 h (inactive) | inhibition [10]: 0% (inactive) | fluorescence ratio (interference) [11]: 0.9 (inactive) | inhibition [12]: -4.78% (inactive) | red/green cell ratio (normalised) [13]: 1.01 (inactive) | normalised cell number [13, 19]: 0.91 | normalised cell number [13, 20]: 0.91 | fold change [17, 23]: 1.12 (inactive) | fold change [17, 24]: 0.85 | cell count [17, 25]: 9020 | cell count [17, 26]: 8080 | outcome [14]: inactive | luciferase signal [18]: 80 AU (inactive) | z-score [16]: -0.25 (inactive)

O=c1c(O)c(-c2ccc(O)c(O)c2)oc2cc(O)ccc12
inhibition [12]: -3.55% (inactive) | red/green cell ratio (normalised) [13]: 1.02 (inactive) | normalised cell number [13, 19]: 1.04 | normalised cell number [13, 20]: 1.06 | fold change [17, 23]: 0.705 (inactive) and 0.857 (inactive) | fold change [17, 24]: 0.235 and 0.741 | cell count [17, 25]: 4440 and 7100 | cell count [17, 26]: 6300 and 8290 | z-score [15, 21]: -0.19 (inactive) and -0.5 (inactive) | z-score [15, 22]: -0.897 and -0.252 | luciferase signal [18]: 56 AU (inactive) | z-score [16]: 0.17 (inactive)

CN(C)CCN(Cc1cccs1)c1ccccn1
inhibition [1]: 23.7% | score [2]: 1.21 | rescue above control [3]: -13.2 | cytochrome c release ratio [4]: 0.66 | inhibition of aggregation [5]: 81.4% | glutamate uptake change [6]: -6.5% | inclusion score [7]: 2 | aggregation suppression score [8]: 1.19 | period change [9]: 0.21 h (inactive) | inhibition [10]: -1% (inactive) | fluorescence ratio (interference) [11]: 1 (inactive) | inhibition [12]: 15.9% (inactive) | red/green cell ratio (normalised) [13]: 1.12 (inactive) | normalised cell number [13, 19]: 1.1 | normalised cell number [13, 20]: 1.22 | fold change [17, 23]: 1.16 (inactive) and 0.855 (inactive) and 0.861 (inactive) | fold change [17, 24]: 0.908 and 1.23 and 2.97 | cell count [17, 25]: 11200 and 8440 and 11600 | cell count [17, 26]: 9630 and 9870 and 13500 | outcome [14]: inactive | z-score [15, 21]: 0.365 (inactive) | z-score [15, 22]: -0.164 | luciferase signal [18]: 36 AU (inactive) | z-score [16]: 0.215 (inactive)
